# Test results: the supplement of paper PMC3334620
# Whole data set: some 33,000 sequences, median “E-score (-0.5 to 0.5)” near -0.054, cut for the highest 2% near 0.35. The list comes from a sample in which the highest values are over-represented; it also holds similar and randomly drawn sequences.
# Target: T1, Stb5 (UniProt P38699)
# T1 sequence: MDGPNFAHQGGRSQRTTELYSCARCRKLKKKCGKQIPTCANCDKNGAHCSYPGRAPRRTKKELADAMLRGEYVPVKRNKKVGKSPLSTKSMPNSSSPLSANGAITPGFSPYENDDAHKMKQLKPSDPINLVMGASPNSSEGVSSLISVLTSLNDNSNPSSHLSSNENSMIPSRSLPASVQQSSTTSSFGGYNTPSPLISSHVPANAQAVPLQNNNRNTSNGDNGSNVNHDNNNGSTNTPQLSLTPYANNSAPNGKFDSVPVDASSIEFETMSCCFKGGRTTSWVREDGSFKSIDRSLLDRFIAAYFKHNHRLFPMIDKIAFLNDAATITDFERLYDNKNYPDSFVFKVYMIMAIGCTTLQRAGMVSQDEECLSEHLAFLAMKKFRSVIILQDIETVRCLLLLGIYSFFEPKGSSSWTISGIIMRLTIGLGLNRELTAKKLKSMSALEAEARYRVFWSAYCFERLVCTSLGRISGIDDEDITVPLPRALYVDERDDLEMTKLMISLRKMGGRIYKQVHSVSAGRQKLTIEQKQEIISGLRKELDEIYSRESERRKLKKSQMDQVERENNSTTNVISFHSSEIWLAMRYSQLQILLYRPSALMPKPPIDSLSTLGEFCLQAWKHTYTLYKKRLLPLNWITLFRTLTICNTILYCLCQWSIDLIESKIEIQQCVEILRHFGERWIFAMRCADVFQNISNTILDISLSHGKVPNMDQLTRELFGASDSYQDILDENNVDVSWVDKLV
# Assay: PBM E-score (8-mer binding enrichment) (E-score (-0.5 to 0.5)); higher = stronger / more preferred TF binding
# Settings: protein concentration: 200 nM; construct: GST-full length
# Summary of the method: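 Using PURExpress in vitro transcription/translation, GST-tagged yeast transcription factors were made in full-length or DNA-binding-domain form. These were applied at about 100-200 nM to double-stranded universal all-10-mer Agilent arrays, and bound protein was detected with fluorescent anti-GST. Scans were normalised with masliner before the Universal PBM Analysis Suite assigned E-scores to ungapped eight-base words pooled with their reverse complements.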
row,Sequence,PBM E-score
1,CCCTGTAA,-0.0001
2,GGTGCTAA,0.358
3,CACGCCCG,0.0876
4,CACAGCTA,-0.125
5,CACGCTGG,-0.14
6,AGACGGAC,0.331
7,CCACCGGG,0.26
8,GAAGCCAC,0.0166
9,CAGTCCGA,0.273
10,ATAGCGCC,0.361
11,CCGACCGC,0.284
12,AGACCCGG,0.341
13,TCCAGAGA,-0.208
14,GCCCCGAC,0.371
15,GCTGGCCC,-0.184
16,CTGACCGA,-0.0342
17,ATAAGACG,-0.111
18,ACCCCGCG,0.367
19,ATACCGTA,0.259
20,AATGCCGG,0.401
21,CCACCGTC,0.246
22,AGACCTTC,-0.109
23,CGGAGACA,0.398
24,AACCGTCC,-0.0366
25,GGGATATA,0.272
26,GGGGGTAA,0.248

row,Sequence,PBM E-score
1,CGCCGGCC,0.391
2,GAAGGTCA,-0.15
3,CGGCCTCA,0.363
4,ATTCACAC,-0.136
5,CCTTAATC,0.109
6,CGTGTTAG,0.0849
7,ACGGCAAT,0.377
8,GTCCTCTA,-0.159
9,CACCGAAC,0.366
10,CCTCCATC,-0.18
11,ACTTGAGC,-0.28
12,ATGTCCGA,0.412
13,CGGTGCCA,0.414
14,CCCGGCTA,0.337
15,AAACCGCC,0.302
16,ACACCCGG,0.234
17,AGGGAGAC,-0.0822
18,ACACCGCT,0.419
19,GACCGTTA,0.278
20,ACCCCGGC,0.343
21,ATTCAGCC,-0.129
22,ACAGCCCC,-0.0495
23,GGGTAATA,0.143
24,CGGTCTCC,0.195
25,CGTGCAAA,-0.0367
26,TCGCCCCA,-0.317

row,Sequence,PBM E-score
1,CAGTTATG,0.143
2,CCCGTCGG,0.435
3,CGTCGGCA,0.334
4,ACAGCGTA,-0.0758
5,ACGTCCGA,0.333
6,GACCGGAA,0.21
7,GGCCGCCC,0.253
8,CGGACCAC,0.134
9,ATAAAAGA,0.0611
10,GAGAGTGA,-0.349
11,AAACCCCG,0.476
12,ACCGGTAT,0.336
13,ATGCCCGG,0.318
14,AATGCCGC,0.448
15,AACCACCG,0.406
16,GAGCGGCC,0.293
17,AAACCCCC,0.263
18,CAAGATGA,-0.286
19,AACGGGGT,0.373
20,CAGCCCGC,0.141
21,AGTGCCGA,0.387
22,AAACTCCT,0.0448
23,CACCGCGG,0.419
24,AAAGCCGT,0.324
25,GGCTCTTA,0.0283
26,GAATCGAA,-0.175

row,Sequence,PBM E-score
1,AAGAACTA,-0.0107
2,TCTTTACA,-0.117
3,GCTCTTTA,0.0664
4,ACTCGTCA,-0.163
5,AAGCGTGC,-0.171
6,CATCACCG,0.251
7,ACGCGCCT,0.013
8,AACCGGGC,0.239
9,AACGACAG,-0.205
10,CACCGAAG,0.253
11,ATCTCCGC,0.406
12,CGAGGTGC,-0.146
13,CCCGGGTC,0.352
14,ATGCCGAG,0.147
15,CTAAAAGC,0.0851
16,GCGCCGCC,0.331
17,GAGGTCCC,-0.19
18,CGTGCCGA,0.212
19,AGGCCGAT,0.295
20,ACACCGCA,0.44
21,AGAGCAGA,-0.138
22,GACTATAC,0.0897
23,CTAGCGCC,0.172
24,AGAGGCGG,0.253
25,CAGCAGGG,-0.0502
26,CACTGCCC,-0.0546

row,Sequence,PBM E-score
1,ACCAAGCA,-0.0711
2,AACGCCTT,-0.00961
3,ATGCGACC,0.0704
4,GATTCTCC,0.112
5,GCCCAAAC,-0.0152
6,AGGCGGCC,0.235
7,CGGAACTA,0.44
8,GCCGATCC,0.207
9,AGGCGGAA,0.131
10,CGTCCGGC,0.275
11,CACCGACC,0.418
12,CGCACGAA,-0.0424
13,CCTCCTTC,-0.213
14,AAATCCGA,0.332
15,ACTAGCCC,0.15
16,AAAGCGCG,0.121
17,AATGTCCA,-0.0901
18,CCTCTCCG,-0.171
19,CCACCGCA,0.245
20,ATATCCGG,0.294
21,GAACCGCC,0.187
22,GGGAGTGA,-0.0152
23,CCCGACAG,0.305
24,CGCTGGGC,0.106
25,AACAGCGA,0.235
26,AAATCCCG,0.411

row,Sequence,PBM E-score
1,AGAATGGG,-0.212
2,GCCAGCGC,-0.00309
3,AGTCTGTG,-0.27
4,CTTGTCTA,-0.11
5,TAGCACTA,-0.246
6,CCCCCCGA,0.14
7,GGCGGTGA,0.376
8,AAGGTCCA,-0.171
9,GCTGCTAA,0.122
10,CCTGCTAG,-0.0487
11,GCCACCGA,0.139
12,CGGACCAG,0.0937
13,ACGCCGTA,0.204
14,ATTATACA,0.0217
15,CCTCTGAG,-0.141
16,AGAAAACA,-0.128
17,CGAGCGGA,0.385
18,AGTACCGC,0.435
19,GGGACCCA,-0.0663
20,CGGCATTC,0.285
21,GACCCCCA,-0.201
22,ATCGGTCC,0.396
23,GCGGCACA,0.173
24,CGCCGCTA,0.412
25,ATAAGCCA,-0.107
26,CGGTAATA,0.457

row,Sequence,PBM E-score
1,CTGTTCGC,-0.0755
2,AGTATTAC,0.0335
3,CTCCACAG,-0.313
4,ACCGGGCA,0.276
5,GGTCGCGA,-0.0386
6,CGGTATTC,0.275
7,GGTGGACA,0.00374
8,ACACCCGT,0.162
9,CGTGATAA,0.0332
10,TCTTTCAA,-0.0737
11,CCATTTAA,-0.073
12,AAGCCTCT,-0.318
13,AACCTCCC,-0.0946
14,CCGCGGAA,0.265
15,TAAGCGGA,0.209
16,TACCACGA,-0.267
17,ACACCGCC,0.459
18,AACGGTGC,0.332
19,GCACCGAA,0.358
20,AATTGCCG,0.354
